# Where a name gives a salt, the structure may show the parent alone.
# Columns and labels:
# Settings in all cases: incubation time: 27 h, anaerobic, 37 °C;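 for the amine columns active = adjusted P below 0.05 in both replicates with a change the same way and a mean fold change under 0.8 or over 1.25; inactive = the rest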
# [1] = system: Clostridium sporogenes DSM 1664; experiment: growth (OD595) fold change vs plate DMSO controls (fold change (ratio)); higher = more growth
# Method in brief: (§1)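 To obtain OD, 595 nm absorbance readings were blank-subtracted, corrected for compound background using 20 µM compound solutions in water, and multiplied by a calibration factor of 5. They came from 96-well mGAM cultures grown anaerobically for 27 h at 37 °C and shaken before reading. Growth is the fold change relative to the median of plate DMSO controls. Two biological replicates were averaged, and fold changes above 1.5 were set to NA.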
# Escherichia coli IAI1 [2] = experiment: as above
# Method in brief: as §1
# [3] = system: Klebsiella aerogenes DSM 30053; experiment: as above
# Method in brief: as §1
# [4] = system: Ruminococcus gnavus DSM 108212; experiment: as above
# Method in brief: as §1
# [5] = system: Klebsiella aerogenes DSM 30053; experiment: fold change of Histamine concentration vs plate DMSO controls (fold change (ratio)); higher = more amine produced, active = hit call of the paper (significant change in both replicates, either direction)
# Method in brief: (§2)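 Using LC–triple-quadrupole MS with dynamic MRM, amines were quantified against external calibration curves and corrected for drift within each batch. Samples were whole anaerobic mGAM cultures of four gut strains, grown 27 h at 37 °C from OD 0.1 before 1:1 dilution, extracted with cold acetonitrile/methanol containing 0.1% formic acid and centrifuged. Compounds were present at 20 µM final (sweeteners at 50 µM final). The numbers are fold changes versus plate DMSO controls, each the mean of 2 biological replicates.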
# [6] = system: Clostridium sporogenes DSM 1664; experiment: fold change of Tryptamine concentration vs plate DMSO controls (fold change (ratio)); higher = more amine produced, active = hit call of the paper (significant change in both replicates, either direction)
# Method in brief: as §2
# [7] = system: Ruminococcus gnavus DSM 108212; experiment: as above
# Method in brief: as §2
# Escherichia coli IAI1 [8] = experiment: fold change of Putrescine concentration vs plate DMSO controls (fold change (ratio)); higher = more amine produced, active = hit call of the paper (significant change in both replicates, either direction)
# Method in brief: as §2
# [9] = system: Klebsiella aerogenes DSM 30053; experiment: as above
# Method in brief: as §2
# Escherichia coli IAI1 [10] = experiment: fold change of Cadaverine concentration vs plate DMSO controls (fold change (ratio)); higher = more amine produced, active = hit call of the paper (significant change in both replicates, either direction)
# Method in brief: as §2
# [11] = system: Klebsiella aerogenes DSM 30053; experiment: as above
# Method in brief: as §2
# [12] = system: Ruminococcus gnavus DSM 108212; experiment: fold change of 2-Phenylethylamine concentration vs plate DMSO controls (fold change (ratio)); higher = more amine produced, active = hit call of the paper (significant change in both replicates, either direction)
# Method in brief: as §2
Compound,growth [1],growth (Escherichia coli IAI1 [2]),growth [3],growth [4],fold change of Histamine concentration [5],fold change of Tryptamine concentration [6],fold change of Tryptamine concentration [7],fold change of Putrescine concentration (Escherichia coli IAI1 [8]),fold change of Putrescine concentration [9],fold change of Cadaverine concentration (Escherichia coli IAI1 [10]),fold change of Cadaverine concentration [11],fold change of 2-Phenylethylamine concentration [12]
COc1ccc(Cl)cc1C(=O)NCCc1ccc(S(=O)(=O)NC(=O)NC2CCCCC2)cc1 [Glibenclamide] (20 µM),1.19,1,1.04,1.04,0.91 (inactive),1.03 (inactive),1.06 (inactive),0.96 (inactive),0.964 (inactive),0.909 (inactive),1.03 (inactive),1.09 (inactive)
NC(=O)c1cnccn1 [Pyrazinamide] (20 µM),0.992,1.04,1,1.12,0.957 (inactive),1.04 (inactive),0.958 (inactive),1.01 (inactive),1 (inactive),0.98 (inactive),1.01 (inactive),0.906 (inactive)
O=C1Nc2ccccc2C1(c1ccc(O)cc1)c1ccc(O)cc1 [Oxyphenisatin] (20 µM),1.19,1.05,1,0.994,1.03 (inactive),0.982 (inactive),0.935 (inactive),1.04 (inactive),1 (inactive),1.01 (inactive),0.999 (inactive),0.89 (inactive)
Nc1nc2[nH]cnc2c(=S)[nH]1 [Tioguanine] (20 µM),1.3,0.969,1.09,0.899,1 (inactive),1.03 (inactive),1.01 (inactive),0.623 (active),0.987 (inactive),0.871 (inactive),0.998 (inactive),0.998 (inactive)
CC1(C)S[C@@H]2[C@H](NC(=O)C3(N)CCCCC3)C(=O)N2[C@H]1C(=O)O [Cyclacillin] (20 µM),0,1,1.02,0.0834,0.87 (inactive),0.0132 (active),0.0795 (active),0.887 (inactive),0.993 (inactive),1.36 (active),1 (inactive),0.0578 (active)
CCCCOc1ccc(CC(=O)NO)cc1 [Bufexamac] (20 µM),0.989,0.929,0.846,1.04,1.25 (inactive),0.989 (inactive),1.02 (inactive),0.929 (inactive),0.959 (inactive),0.965 (inactive),0.956 (inactive),1.07 (inactive)
Oc1cc(O)c2c(c1)O[C@H](c1ccc(O)c(O)c1)[C@@H](O)C2 [Cianidanol] (20 µM),1.04,0.998,0.998,1.06,1.03 (inactive),1.26 (active),0.867 (inactive),0.977 (inactive),0.95 (inactive),0.859 (inactive),0.993 (inactive),0.978 (inactive)
N=C(N=C(N)N)N1CCOCC1 [Moroxidine hydrochloride] (20 µM),0.931,1.05,1,1.39,1.11 (inactive),0.987 (inactive),1.18 (inactive),0.989 (inactive),1.06 (inactive),0.916 (inactive),1.09 (inactive),1.34 (active)
Cc1cccc(CN2CCN(C(c3ccccc3)c3ccc(Cl)cc3)CC2)c1 (centres undefined) [Meclozine dihydrochloride] (20 µM),0.897,0.963,1.01,0.705,0.964 (inactive),1.04 (inactive),0.826 (inactive),1 (inactive),0.989 (inactive),0.971 (inactive),1.01 (inactive),0.93 (inactive)
CCS(=O)(=O)CCn1c([N+](=O)[O-])cnc1C [Tinidazole] (20 µM),0,0.988,0.99,0.176,0.852 (inactive),0.0351 (active),0.0414 (active),1.01 (inactive),0.977 (inactive),1.04 (inactive),0.993 (inactive),0.0315 (active)
CC1CC(OC(=O)c2ccccc2O)CC(C)(C)C1 (centres undefined) [Homosalate] (20 µM),1.2,0.987,0.984,1.1,1.04 (inactive),0.994 (inactive),0.952 (inactive),1.23 (inactive),1 (inactive),1 (inactive),0.986 (inactive),0.922 (inactive)
O=C(CO)[C@@H](O)[C@H](O)[C@H](O)CO [D(-) Fructose] (50 µM),1.01,1.02,0.988,0.986,0.994 (inactive),0.929 (inactive),0.925 (inactive),1.04 (inactive),0.987 (inactive),1.07 (inactive),0.981 (inactive),0.919 (inactive)
